Results filed as inconclusive are left out. Unmarked numbers belong to inactive results. Active and inactive are the calls of the source. The call rests on the fitted dose curve; in most records, active means well fitted cell-killing curve with a large enough effect; inconclusive means small, poorly fitted or top-dose-only effect, or effect the other way; inactive means flat fitted curve, though single readings scatter.

The record followed here is PubChem BioAssay (NCATS).
On the % scale 0 is the no-effect control and ±100 the full control effect; potency means the concentration at half of the fitted maximal effect.

This experiment has as its system OV90. The experiment in a line: Primary qHTS to identify gynecologic anti-cancer compounds using libraries of approved drugs and bioactive compounds (AID 1345084). Further: nearly all actives have a fitted effect of over 55% in size. The conditions noted are these: Gynecologic cancer cell panel viability, ATPlite luminescence, 48 h; series mostly up to 57.5 µM; activity change, negative = cytotoxicity: at the top concentration. Put shortly:
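Cell viability after 48 h drug treatment, ATPlite luminescence readout; five doses.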
(In general: qHTS replaces the single test concentration by a dilution series.)
`C=C1[C@@H]2CC[C@@H]3[C@@](CCC4C(C(=O)O)(C(=O)O)C[C@@H](O[C@@H]5O[C@H](CO)[C@@H](O)[C@H](O)[C@H]5OC(=O)CC(C)C)C[C@]43C)(C2)[C@H]1O` (some centres not stated): the “activity change, negative = cytotoxicity” value is 0.518% [at 25.3 µM]. On the same count and under the same terms, then `N[C@@]1(C(=O)O)CC[C@H]2[C@H](C(=O)O)[C@H]21`, with 1.01%. On the same count and under the same terms, then `C[C@@H]1O[C@@H](O[C@H]2[C@@H]3C=CO[C@@H](O[C@@H]4O[C@H](CO)[C@@H](O)[C@H](O)[C@H]4O)[C@@H]3[C@@]3(CO)O[C@@H]23)[C@H](OC(=O)/C=C/c2ccccc2)[C@H](O)[C@H]1O`, with -11.2% [at 25.3 µM]; and `C[C@@H]1CC[C@]2(C(=O)O[C@@H]3O[C@H](CO)[C@@H](O)[C@H](O)[C@H]3O)CC[C@]3(C)C(=CCC4[C@@]5(C)C[C@@H](O)[C@H](O)[C@](C)(C(=O)O)C5CC[C@]43C)[C@@H]2[C@]1(C)O` (some centres not stated), with 11.1% [at 25.3 µM].

With `C=C1CN(Cc2ccc(C(=O)Nc3ccccc3N)cc2)C(=O)c2ccccc21`, the Potency is 6.31 µM (active). Turning to `COc1ccc(C(=O)n2c(C)c(Cc3cccc(O[C@@H](C)C(=O)O)c3)c3cc(OC(F)(F)F)ccc32)cc1`, the “activity change, negative = cytotoxicity” value is -1.56%. For the compound `C[C@@H]1O[C@@H](O[C@@H]2[C@@H](O)[C@H](O[C@H]3CC[C@@]4(C)C(CC[C@]5(C)C4CC=C4[C@@H]6CC(C)(C)CC[C@]6(C(=O)O[C@@H]6O[C@H](CO)[C@@H](O)[C@H](O)[C@H]6O)CC[C@]45C)C3(C)C)O[C@H](C(=O)O)[C@H]2O)[C@H](O)[C@H](O)[C@H]1O` (some centres not stated), the activity change, negative = cytotoxicity was 3.49% [at 11.6 µM].

As for `CCOC(=O)C(CCc1ccccc1)NC(C)C(=O)N1C(=O)N(C)CC1C(=O)O` (configuration not stated), the “activity change, negative = cytotoxicity” value is 2.75%. Still for that read-out and setting: in the case of `CC1=CCC2C(C)(C)CCC[C@]2(C)[C@@]12CC[C@](C)(CC(=O)O)O2` (some centres not stated) it was -0.64% [at 38.5 µM]; in that of `CC1CCC2C(C)(C)[C@@H](O)CC[C@]2(C)C12Cc1c(O)cc3c(c1O2)CN(C(CCC(=O)O)C(=O)O)C3=O` (some centres not stated), 7.1% [at 25.3 µM]; in that of `Cc1cc(NC(=O)Nc2ccc(F)c(F)c2)n(-c2ccccc2)n1`, -4.55%.

`CC(/C=C/C1=CC2=CC(=O)C(C)(O)C(O)C2=CO1)=C\C(C)CCO` (configuration not stated): the “activity change, negative = cytotoxicity” value was 3.11% [at 38.5 µM]. On the same count and under the same terms, then `CO[C@H]1C[C@@H]2CC[C@@H](C)[C@@](O)(O2)C(=O)C(=O)N2CCCC[C@H]2C(=O)O[C@H]([C@H](C)C[C@@H]2CC[C@H](n3cnnn3)[C@H](OC)C2)CC(=O)[C@H](C)/C=C(\C)[C@@H](O)[C@@H](OC)C(=O)[C@H](C)C[C@H](C)/C=C/C=C/C=C/1C`, with -39.6% [at 25.3 µM]; and `Cn1c(=O)cc(N2CCCC(N)C2)n(Cc2cc(F)ccc2C#N)c1=O` (configuration not stated), with 13.7%. In the case of `CCN1CCN(Cc2ccc(NC(=O)c3ccc(C)c(/C=C/c4cnc5[nH]ccc5c4OC)c3)cc2C(F)(F)F)CC1`, the Potency was 17.8 µM (active). As for `COc1c(Nc2ncc(Cl)c(N[C@H]3[C@@H](C(N)=O)[C@@H]4C=C[C@H]3C4)n2)ccc2c1CC[C@@H](N1CCOCC1)CC2`, the “activity change, negative = cytotoxicity” value was -3.7%. Same read-out and setting: then `COc1ccc(CC2NCCc3c2[nH]c2ccc(C)cc32)cc1OC` (configuration not stated), with -16.6%. For the compound `O=C(/C=C/c1cccc(S(=O)(=O)Nc2ccccc2)c1)NO`, the Potency was 3.98 µM (active). On the same count and under the same terms, then `Cc1cccc(C)c1-n1c(=O)c2cnc(Nc3ccc(N4CCN(C)CC4)cc3)nc2n2c3ccccc3nc12`, with 12.6 µM (active). As for `C=C[C@]1(C)C[C@H](O)[C@@H]2[C@H](OC(=O)[C@@H]2C)C1/C(C)=C/O[C@@H]1O[C@H](CO)[C@@H](O)[C@H](O)[C@H]1O` (some centres not stated), the “activity change, negative = cytotoxicity” value was 0.853% [at 25.3 µM]. Same read-out and setting: in the case of `C[C@H](NC(c1cccc(C[P+](=O)O)c1)[C@H](C)O)c1ccc(Cl)c(Cl)c1` (some centres not stated) it was 17.6%; in that of `O=C(N/N=C/c1ccc(O)c(O)c1)c1cc2ccccc2cc1O`, -32.4% [at 25.3 µM]; in that of `CO[C@H]1C[C@@H]2CC[C@@H](C)[C@@](O)(O2)C(=O)C(=O)N2CCCC[C@H]2C(=O)O[C@H]([C@H](C)C[C@H]2CC[C@@H](OP(C)(C)=O)[C@H](OC)C2)CC(=O)[C@H](C)/C=C(\C)[C@@H](O)[C@@H](OC)C(=O)[C@H](C)C[C@H](C)/C=C/C=C/C=C/1C`, -28.6% [at 38.5 µM]. Same read-out and setting: then `CC(C)=CCC/C(C)=C/CO[C@@H]1O[C@H](CO)[C@@H](O)[C@H](O)[C@H]1O`, with 9.3% [at 38.5 µM]. With `O=C(O)CCCCCC[C@H]1C(=O)NC(=O)N1CC[C@@H](O)C1CCCCC1`, the “activity change, negative = cytotoxicity” value was -4.03%.

On to `CCC(O)(C(=O)OCc1ccccc1NC(=O)CCC(=O)O)C(C)O` (configuration not stated), for which the “activity change, negative = cytotoxicity” value is 17.5% [at 38.5 µM]. The same measure, in the same setting: in the case of `COC(=O)C[C@H]1[C@]2(C)C3=C(C)[C@H](c4ccoc4)C[C@H]3O[C@@H]2[C@H](OC(C)=O)C2[C@](C)(C(=O)OC)C=CC(=O)[C@@]21C` (some centres not stated) it was 0.665% [at 25.3 µM].
